From PubChem BioAssay AID925 (National Center for Advancing Translational Sciences (NCATS), 2007)
The campaign covered roughly 65,000 compounds. About 40 (0.06%) were called active. The sample holds actives, similar compounds and a random draw of the others, so the mix is not that of the screen. The call rests on the fitted dose curve; in most records, active means well fitted activation curve with a large enough effect; inconclusive means small, poorly fitted or top-dose-only effect; inactive means flat fitted curve, though single readings scatter.

Experiment: qHTS Assay for Modulators of Hemoglobin Beta Chain Splicing; further: 0% is about no effect
Conditions: HBB splicing reporter cell assay, EGFP reporter with mutant IVS2-654 intron; Potency: activation; series mostly up to 46.1 µM; activation: at the top concentration
Text: NIH Chemical Genomics Center [NCGC]
NIH Molecular Libraries Screening Centers Network [MLSCN]
PI Name: Dr. Ryszard Kole
Modulation of Alternative Splicing as Therapy
Abnormal splicing is associated with a number of diseases, including cancer and genetic diseases such as cystic fibrosis, muscular dystrophy and beta-thalassemia. Alteration of disease associated splicing patterns provides a promising target for treatment. […] Mutations in the second intron of the beta-globin gene at positions are clinically relevant and cause mis-splicing which results in an out of frame gene product.
EGFP-654 and 705 HeLa Cells as screen system.
HeLa cell lines were stably transfected with a construct in which the EGFP (enhanced green fluorescent protein) cDNA was interrupted by the second intron of the beta-globin gene (IVS2-654). The ISV2 intron contains mutations which cause mis-splicing of EGFP and premature termination of EGFP which results in a nonfluorescent protein product. […] Expression of the transgene was driven by the CMV promoter. We concluded that a low molecular weight compound, which restored correct splicing of intron 2 would also generate functional EGFP protein, resulting in a fluorescent signal. Thus, the HeLa cells that express the EGFP-654 construct can be used for high throughput screening of a chemical library.
NCGC Assay Protocol Summary:
High Throughput Screening. Freshly thawed HeLa EGFP-654 cells were seeded in 5 ul of optimem media (Invitrogen) containing 2 % fetal calf serum (Hyclone) and 1x penicillin/streptomycin (Invitrogen) at a concentration of 500 cells per well in 1536-well plates. Cells were incubated overnight at 37C in 5% CO2. The next day, cells were treated with DMSO, 500 nM antisense ISV2 654 PNA control oligo, or library compound and allowed to grow at 37C in 5% CO2 for 2 days. The PNA oligo blocked the mutation site in the intron and allowed proper (wild type) splicing to occur, resulting in full length EGFP expression and also allowed for optimization of the assay parameters. Plates were read in the Acumen Explorer (TTP Labtech) using 488 nm laser excitation and 500-520 nm emission PMT filter in a 1 x […] capture mode. Fluorescnet Fluorescent objects ranging in size from […] were measured and the total peak GFP intensity for each well was used for data analysis.
Keywords: Thalassemia, beta-thalassemia, beta-globin, EGFP, ISV2 654, ISV2 705, SSO, PNA, antisense, splicing, MLSMR, MLSCN, NIH Roadmap, qHTS, NCGC

Row | SMILES | activation
1 | CS(=O)(=O)N1CCC[C@@]2(CCN(c3ccncc3)C2)C1 | 0.825% (inactive)
2 | O=C(Cl)c1ccc([N+](=O)[O-])cc1 | -0.798% (inactive)
3 | CCC[C@@H]1C[C@@]1(CCC)C(NS(=O)(=O)c1cccc2cccnc12)c1ccc(Cl)cc1 (stereo partly drawn) | 1.95% (inactive)
4 | N#Cc1ccccc1-c1ccc2ncnc(NCc3cccnc3)c2c1 | -2.1% (inactive)
5 | COc1cccc(-c2cc(NCCc3c[nH]c4ccc(OC)cc34)ncn2)c1 | -0.561% (inactive)
6 | COc1ccc(CNc2ncncc2-c2ccccc2OC)c(OC)c1 | -2.4% (inactive)
7 | CN1CCc2[nH]nc(-c3n[nH]c4c3CN(C)CC4)c2C1 | 1.49% [at 9.22 µM, normalised to 500 nM splice-correcting PNA] (inactive)
8 | Cc1cc(C(=O)O)ccc1[N+](=O)[O-] | 0.443% (inactive)
9 | Nc1ccccc1N | 1.59% (inactive)
10 | O=C1OCCC=C1[C@@H](O)CCc1ccccc1 | 3.64% [at 9.22 µM, normalised to 500 nM splice-correcting PNA] (inactive)
11 | O=C(O)CC(C(=O)O)C(CC(=O)O)C(=O)O (stereo not drawn) | 1.17% (inactive)
12 | COc1ccc(C(=O)N/N=C2/C(=O)c3c(C)cc(C)cc3CC2(C)C)cc1 | 3.55% [at 9.22 µM, normalised to 500 nM splice-correcting PNA] (inactive)
13 | Cc1cccc(Br)c1 | 1.71% (inactive)
14 | CS(=O)(=O)N1CCC2(CC1)CN(c1ccncc1)C2 | 3.52% (inactive)
15 | CN1CCN(c2ncncc2-c2ccc(C(=O)N(C)C)cc2)CC1 | -0.722% (inactive)
16 | COc1cccc(Cn2c(=O)c(CCc3ccccc3)nc3cnc(N(C)C)nc32)c1 | 1.77% (inactive)
17 | CNC(=O)C1(C)C=CC2(CCCCC2)N1C(C)=O (stereo not drawn) | -1.62% (inactive)
18 | C[C@]1(C(=O)NCCc2c[nH]c3ccccc23)C=C[C@@H](Cc2ccccc2)N1C(=O)c1ccccc1 | inactive
19 | Cc1cnc(CNc2nc(-c3cccnc3)nc3ccccc23)cn1 | -0.583% (inactive)
20 | COc1ccccc1CNc1ncnc2ccc(-c3ccc4c(c3)OCO4)cc12 | -0.815% (inactive)
21 | C[C@]1(O)CC[C@H]2[C@H]3CC=C4N5CCN=C5CC[C@@]4(C)[C@H]3CC[C@@]21C | -0.0515% [at 9.22 µM, normalised to 500 nM splice-correcting PNA] (inactive)
22 | CCNC(=S)NCC | -0.328% (inactive)
23 | O=C(O)c1ccc(C(=O)O)c2c(C(=O)O)ccc(C(=O)O)c12 | -1.01% [at 9.22 µM, normalised to 500 nM splice-correcting PNA] (inactive)
